# According to PubChem BioAssay (Tox21):
# Results filed as inconclusive are left out. Where a call stands in place of a potency, no number is given. Values without a mark were called inactive. Active and inactive are the calls of the source. Calls follow the shape of the dose curve; as a rule, active = well fitted cell-killing curve with a large enough effect in the repeat runs; inconclusive = weak or mixed curves, or effect the other way; inactive = flat fitted curve, though single readings scatter.
# Columns and labels:
# [1] = cAMP Responsive Elements (CRE) small molecule antagonists, cell-based qHTS assay: qHTS cell viability counter screen (AID 2060913); also: nearly all actives have a fitted effect of over 40% in size
# Summary of the method: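 Steps: cells plated and held 18 hrs at 37 C/5% CO2; compounds and NKH477 (0.25 uM final) added; 3 hrs incubation; reporter substrate read; CellTiter-Glo added to measure cytotoxicity by luminescence.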
# [2] = cAMP Responsive Elements (CRE) small molecule agonists, cell-based qHTS assay: qHTS cell viability counter screen (AID 2060914);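 also: viability read after 3 h of compound exposure; nearly all actives have a fitted effect of over 50% in size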
# Summary of the method: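 Cells are seeded and incubated 18 h, treated with compounds in DMSO for 3 h, read for the bla reporter, then given CellTiter-Glo; luminescence is measured after 30 min at room temperature.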
# Potency is read from the fitted curve at half-maximal effect.
Structure (SMILES),Potency [1],Potency [2],"viability change, negative = cytotoxic [1]","activity change, negative = cytotoxicity [2]"
C=CC(N)=O,inactive,inactive,,
O=C(Nc1ccccc1)c1ccccc1I,inactive,inactive,,
CN(C)C1CSSSC1,inactive,inactive,,
CCc1cc(C)cc(CC)c1-c1c(OC(=O)C(C)(C)C)n2n(c1=O)CCOCC2,inactive,inactive,,
CCCN(CCC)c1c([N+](=O)[O-])cc(S(C)(=O)=O)cc1[N+](=O)[O-],inactive,inactive,,
CCCCC(CC)CO[N+](=O)[O-] (stereo not given),inactive,inactive,,
O=c1nc(O)n(Cl)c(=O)n1Cl,inactive,inactive,,
CCOC(=O)C(Cl)Cc1cc(-n2nc(C)n(C(F)F)c2=O)c(F)cc1Cl (stereo not given),inactive,inactive,,
CC(=O)C(C)(C)C,inactive,inactive,,
O=C1NCN(c2ccccc2)C12CCN(CCCOc1ccc(F)cc1)CC2,inactive,inactive,,
CCn1cc[n+](C)c1C,inactive,inactive,,
CCc1ccccc1N,inactive,inactive,,
COCC(=O)N(c1c(C)cccc1C)[C@H](C)C(=O)OC,inactive,inactive,,
NNCc1ccccc1,inactive,inactive,,
CC1(C)[C@H](C(=O)O[C@H](C#N)c2cccc(Oc3ccccc3)c2)[C@@H]1C=C(Br)Br,inactive,inactive,,
Cc1cc(OC(=O)N(C)C)nn1C(=O)N(C)C,inactive,inactive,,
ClC(Cl)(Cl)Br,inactive,inactive,,
C=CCOC(N)=O,inactive,inactive,,
CCCCCCCCCCCCCCC(Br)C(=O)O (stereo not given),inactive,inactive,,
CC(C)CP(=S)(S)CC(C)C,inactive,inactive,,
CCCCCCCCCCCCCl,inactive,inactive,,
[CH3][Sn]([Cl])([Cl])[Cl],inactive,inactive,,
CN(C)c1ccc(N=Nc2ccccc2)cc1,inactive,inactive,,
Cl/C=C\CCl,inactive,inactive,,

Structure (SMILES),Potency [1],Potency [2],"viability change, negative = cytotoxic [1]","activity change, negative = cytotoxicity [2]"
N#CC(CCc1ccc(Cl)cc1)(Cn1cncn1)c1ccccc1 (stereo not given),inactive,inactive,,
O=P1(N(CCCl)CCCl)NCCCO1 (stereo not given),inactive,inactive,,
Cc1cc(Cl)ccc1N=CN(C)C,inactive,inactive,,
Oc1ccc(Cl)cc1,inactive,inactive,,
Clc1cccc(Cl)c1,inactive,inactive,,
CCCCCCCCCCCCN=C(N)N,,,-6.77% [at 3.27 µM],-15.8% [at 3.27 µM]
CN1CCc2cc(Cl)c(O)cc2[C@H]2c3ccccc3CC[C@@H]21,inactive,inactive,,
c1ccc2c(c1)-c1cccc3cccc-2c13,inactive,inactive,,
CCCCOP(=O)(CCCC)OCCCC,inactive,inactive,,
O=P(O)(O)c1ccccc1,inactive,inactive,,
ClCCOCCCl,inactive,inactive,,
CCCCOC(=O)CCC(=O)OCCCC,inactive,inactive,,
CCNc1nc(NCC)nc(SC)n1,inactive,inactive,,
OCCN(CCO)CCO,inactive,inactive,,
Cc1ccccc1OP(=O)(Oc1ccccc1C)Oc1ccccc1C,inactive,inactive,,
Nc1c(Br)cc(Br)c2c1C(=O)c1ccccc1C2=O,,,10% [at 18.9 µM],-19.1% [at 18.9 µM]
Sc1ccccc1,inactive,inactive,,
ClCCCCl,inactive,inactive,,
CC(C)(COCC1CO1)COCC1CO1 (stereo not given),inactive,inactive,,
c1ccc(-c2ccccc2)cc1,inactive,inactive,,
CCCCOC(=O)COC(=O)c1ccccc1C(=O)OCCCC,inactive,inactive,,
O=[N+]([O-])CCO,inactive,inactive,,
O=[N+]([O-])c1ccc(CBr)cc1,inactive,inactive,,
CC(=O)[O-].CC(=O)[O-].O.O.[Zn+2],inactive,inactive,,

Structure (SMILES),Potency [1],Potency [2],"viability change, negative = cytotoxic [1]","activity change, negative = cytotoxicity [2]"
CC(C)N(C(=O)SC/C(Cl)=C/Cl)C(C)C,inactive,inactive,,
CCCN(CCC)N=O,inactive,inactive,,
COc1cnc(OC)n2nc(NS(=O)(=O)c3c(OCC(F)F)cccc3C(F)(F)F)nc12,inactive,inactive,,
CNC(=O)Oc1ccccc1OC(C)C,inactive,inactive,,
FC(Cl)(Cl)C(F)(Cl)Cl,inactive,inactive,,
N#CCCSCCC#N,inactive,inactive,,
CC1Sc2c(C(=O)O)c(=O)c3cc(F)c(N4CCNCC4)cc3n21 (stereo not given),inactive,inactive,,
CSSC,inactive,inactive,,
CCOC1Oc2ccc(OS(C)(=O)=O)cc2C1(C)C (stereo not given),inactive,inactive,,
CCC1(c2ccccc2)C(=O)N=C(O)NC1=O (stereo not given),inactive,inactive,,
C[C@]1(O)CC[C@H]2[C@@H]3CCC4=CC(=O)CC[C@]4(C)[C@@]3(F)[C@@H](O)C[C@@]21C,inactive,inactive,,
CCCCCCC#N,inactive,inactive,,
CC(Cl)C(=O)O (stereo not given),inactive,inactive,,
CCCCc1ccccc1,inactive,inactive,,
OCCCl,inactive,inactive,,
CCCC[n+]1ccccc1,inactive,inactive,,
Nc1ccc(-c2ccc(N)c(N)c2)cc1N,inactive,inactive,,
COC[C@H](C)N(C(=O)CCl)c1c(C)csc1C,inactive,inactive,,
C[C@H]1CC[C@@H]2[C@@H](C)[C@H]3[C@H](C[C@H]4[C@@H]5CC=C6CC(O[C@@H]7O[C@H](CO)[C@H](O)[C@H](O[C@@H]8O[C@H](CO)[C@@H](O)[C@H](O)[C@H]8O)[C@H]7O[C@H]7O[C@@H](C)[C@H](O)[C@@H](O)[C@H]7O)CC[C@]6(C)[C@H]5CC[C@]34C)N2C1 (stereo not given in full),inactive,inactive,,
CC(=O)[O-].CC(=O)[O-].[Hg+2],8.63 µM (active),10.9 µM (active),,
S=C(SSC(=S)N1CCCCC1)N1CCCCC1,inactive,inactive,,
CSc1nnc(C(C)(C)C)c(=O)n1N,inactive,inactive,,
COS(=O)(=O)OC,inactive,inactive,,
C=C(C)C(=O)OCC(CC)CCCC (stereo not given),inactive,inactive,,

Structure (SMILES),Potency [1],Potency [2],"viability change, negative = cytotoxic [1]","activity change, negative = cytotoxicity [2]"
CN(C)P(=O)(N(C)C)N(C)C,inactive,inactive,,
CC(=O)NNc1ccccc1,inactive,inactive,,
Nc1ccc(-c2ccc(N)c(Cl)c2)cc1Cl,inactive,inactive,,
CNC(C)Cc1ccc2c(c1)OCO2 (stereo not given),inactive,inactive,,
CNC(=S)S,inactive,inactive,,
Clc1cc2c(cc1Cl)Oc1cc(Cl)c(Cl)cc1O2,,,7.14% [at 0.349 µM],1.6% [at 0.349 µM]
CN/C(=N\[N+](=O)[O-])NCC1CCOC1 (stereo not given),inactive,inactive,,
O=C(Cc1ccccc1)OCCc1ccccc1,inactive,inactive,,
CC(C)(N)Cc1ccc(Cl)cc1,inactive,inactive,,
O=P1(NCCCl)OCCCN1CCCl (stereo not given),inactive,inactive,,
Brc1ccc(Oc2ccccc2)cc1,inactive,inactive,,
Clc1ccc(Oc2ccccc2)cc1,inactive,inactive,,
Cc1cc(Cl)ccc1O[C@H](C)C(=O)O,inactive,inactive,,
c1ccc(N=NNc2ccccc2)cc1,inactive,inactive,,
CCCC(C)C1(CC)C(=O)N=C(S)NC1=O (stereo not given),inactive,inactive,,
C[N+](C)(C)CCCl,inactive,inactive,,
CC(=[OH+])/C=C(/C)[O-].CC(=[OH+])/C=C(\C)[O-].CC(=[OH+])/C=C(\C)[O-].[Fe],inactive,inactive,,
CCCC[N+]1(C)[C@@H]2CC(OC(=O)[C@H](CO)c3ccccc3)C[C@H]1[C@@H]1O[C@@H]12 (stereo not given in full),inactive,inactive,,
CNC(=O)NC(O)C(Cl)(Cl)Cl (stereo not given),inactive,inactive,,
CCOC(=O)OC1=C(c2cc(C)ccc2C)C(=O)NC12CCC(OC)CC2 (stereo not given),inactive,inactive,,
CCOP(=S)(OCC)SCSCC,inactive,inactive,,
CC[N+]1(CCOC(=O)C(O)(c2ccccc2)c2ccccc2)CCCCC1,inactive,inactive,,
Cc1ccc(S(=O)(=O)N[C@@H](CCCCN)C(=O)CCl)cc1,inactive,inactive,,
CCC(CC)(CNC(=O)CCCO)c1cccc(OC)c1,inactive,inactive,,

Structure (SMILES),Potency [1],Potency [2],"viability change, negative = cytotoxic [1]","activity change, negative = cytotoxicity [2]"
CCCCCCCCc1ccc(O)cc1,inactive,inactive,,
CCOC(=O)CBr,inactive,inactive,,
CCCCN(CCCC)C(=S)S,inactive,inactive,,
CCOc1cc(OP(=S)(OC)OC)nc(CC)n1,inactive,inactive,,
CCOC(=S)S,inactive,inactive,,
COc1cc(N)c(Cl)cc1C(=O)NC1CN2CCC1CC2 (stereo not given),inactive,inactive,,
COc1cc(CCN)cc(OC)c1OC,inactive,inactive,,
CNC(=O)Oc1cc(C)cc(C(C)C)c1,inactive,inactive,,
CC(C)OC(=O)Nc1ccccc1,inactive,inactive,,
Nc1ccc(-c2ccc(N)cc2)cc1,inactive,inactive,,
Clc1ccc(C(c2ccc(Cl)cc2)C(Cl)(Cl)Cl)cc1,inactive,inactive,,
Cc1ccc2ccccc2c1,inactive,inactive,,
Cc1cc(C)c(C(=O)P(=O)(C(=O)c2c(C)cc(C)cc2C)c2ccccc2)c(C)c1,inactive,inactive,,
N#CC(Cl)Cl,inactive,inactive,,
CC(C)(C)C(=O)CCl,inactive,inactive,,
ClCC(Cl)Cl,inactive,inactive,,
N#CCNCC#N,inactive,inactive,,
CCCCCCCCOC(=O)c1ccccc1C(=O)OCCCCCCCC,inactive,inactive,,
O=C(NC(O)C(Cl)(Cl)Cl)NC(O)C(Cl)(Cl)Cl (stereo not given),inactive,inactive,,
CCCCCCC1CCOC1=O (stereo not given),inactive,inactive,,
CC(C)(O)C#N,inactive,inactive,,
CCC(=O)c1ccccc1,inactive,inactive,,
Clc1ccc(C2(Cn3cncn3)OCCO2)c(Cl)c1,inactive,inactive,,
Clc1ccc(C(Cl)(Cl)Cl)cc1Cl,inactive,inactive,,
